Inconclusive results are not listed. Activity calls are given as the source filed them. Calls come from the whole dose curve; as a rule, active = well fitted curve in the direction sought with a large enough effect; inconclusive = small, poorly fitted or top-dose-only effect, or another doubt; inactive = no such curve, though single readings can be large; an effect the other way counts as inactive or inconclusive.
Experiments:
HACAT = experiment: qHTS assay to identify novel small-molecules to repurpose for Merkel cell carcinoma treatment (AID 1296009); settings: MCC and control cell lines, CellTiter-Glo viability, 72 h; at 44.8 µM (top of the series) unless noted; note: nearly all actives have a fitted effect of over 60% in size
In short: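 72 hr, 37 degree celsius; NPC 8-pt / MIPE 11-pt dose response; compound pinned in DMSO; CellTiter-Glo, 10 min RT, luminescence; normalized to no-cell and DMSO controls.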

C33A = experiment: Primary qHTS to identify gynecologic anti-cancer compounds using libraries of approved drugs and bioactive compounds (AID 1345084); settings: Gynecologic cancer cell panel viability, ATPlite luminescence, 48 h; series mostly up to 57.5 µM; note: % is set by controls: 0 for no effect and ±100 for the full control effect; nearly all actives have a fitted effect of over 55% in size
In short: (§1)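 In this quantitative HTS, cell killing is estimated from loss of ATP-dependent luciferase light. Cells see five compound concentrations over a 48 h exposure.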

CAOV3 = experiment: as above; settings: Gynecologic cancer cell panel viability, ATPlite luminescence, 48 h; series mostly up to 57.5 µM
In short: as §1

CASKI = experiment: as above; settings: Gynecologic cancer cell panel viability, ATPlite luminescence, 48 h; series mostly up to 57.5 µM
In short: as §1

Es-2 = experiment: as above; settings: Gynecologic cancer cell panel viability, ATPlite luminescence, 48 h; series mostly up to 57.5 µM
In short: as §1

HeLa = experiment: as above; settings: Gynecologic cancer cell panel viability, ATPlite luminescence, 48 h; series mostly up to 57.5 µM
In short: as §1

Hek293T = experiment: as above; settings: Gynecologic cancer cell panel viability, ATPlite luminescence, 48 h, control line for the selectivity index; series mostly up to 57.5 µM
In short: as §1

JEG-3 = experiment: as above; settings: Gynecologic cancer cell panel viability, ATPlite luminescence, 48 h; series mostly up to 57.5 µM
In short: as §1

COC(=O)C[C@H]1C(C)(C)[C@H](OC(=O)C(C)C)C2CC3=C4CC(=O)O[C@@H](c5ccoc5)[C@]4(C)CCC3[C@@]1(C)C2=O (stereo partly specified)
inactive: outcome (HACAT) inactive [at 17.4 µM] | Potency (C33A) | Potency (CAOV3) | outcome (CASKI) | Potency (Es-2) | Potency (HeLa) | Potency (Hek293T) | Potency (JEG-3)

COc1ccc(NC(=O)c2ccc(-c3ccc(C(N)=O)cc3C)cc2)cc1N1CCN(C)CC1
inactive: outcome (HACAT) | Potency (C33A) | Potency (CAOV3) | outcome (CASKI) | Potency (Es-2) | Potency (HeLa) | Potency (Hek293T) | Potency (JEG-3)

C[C@H]1[C@H](C)CC[C@]2(C(=O)OC3OC(CO)C(O)C(O)C3O)CC[C@]3(C(=O)O)C(=CCC4[C@@]5(C)CC[C@H](O[C@@H]6O[C@@H](C)[C@H](OC7OC(CO)C(O)C(O)C7O)[C@@H](O)[C@H]6O)C(C)(C)C5CC[C@]43C)[C@H]12 (stereo partly specified)
inactive: outcome (HACAT) inactive [at 9.27 µM] | activity change, negative = cytotoxicity (C33A) -28.6% [at 11.6 µM] | activity change, negative = cytotoxicity (CAOV3) 3.53% [at 11.6 µM] | activity change, negative = cytotoxicity (CASKI) 6.49% [at 11.6 µM] | activity change, negative = cytotoxicity (Es-2) 4.54% [at 11.6 µM] | activity change, negative = cytotoxicity (HeLa) -0.904% [at 11.6 µM] | activity change, negative = cytotoxicity (Hek293T) 6.98% [at 11.6 µM] | activity change, negative = cytotoxicity (JEG-3) 7.38% [at 11.6 µM]

C=C[C@H]1[C@H](O[C@@H]2O[C@H](CO)[C@@H](O)[C@H](OC(=O)/C=C/c3ccc(O)c(OC)c3)[C@H]2O)OC=C2C(=O)OCC[C@]21O
inactive: outcome (HACAT) inactive [at 17.4 µM] | Potency (C33A) | Potency (CAOV3) | outcome (CASKI) | Potency (Es-2) | Potency (HeLa) | Potency (Hek293T) | Potency (JEG-3)

C/C=C(\C)C(=O)O[C@H]1C=CC(=O)O[C@H]1/C=C/[C@H](O)[C@@H](C)O
inactive: outcome (HACAT) | Potency (C33A) | Potency (CAOV3) | outcome (CASKI) | Potency (Es-2) | Potency (HeLa) | Potency (Hek293T) | Potency (JEG-3)

CC(O)C/C=C/C=C/C(=O)OC1C=C2COC(=O)C2(O)C2(C)CCCC(C)(C)C12 (stereo unspecified)
inactive: outcome (HACAT) | Potency (C33A) | Potency (CAOV3) | outcome (CASKI) | Potency (Es-2) | Potency (HeLa) | Potency (Hek293T) | Potency (JEG-3)

CC1(C)CC[C@]2(C(=O)O)[C@H](O)C[C@]3(C)C(=CCC4[C@@]5(C)CC[C@H](O[C@@H]6OC[C@@H](O)[C@H](O)[C@H]6O)[C@@](C)(C(=O)O)C5CC[C@]43C)[C@@H]2C1 (stereo partly specified)
inactive: outcome (HACAT) inactive [at 17.4 µM] | Potency (C33A) | Potency (CAOV3) | outcome (CASKI) | Potency (Es-2) | Potency (HeLa) | Potency (Hek293T) | Potency (JEG-3)

COC(=O)[C@@H](NC(=O)[C@H](CC(C)C)NC(=O)N(Cc1ccccc1)C[C@@H](O)[C@H](Cc1ccccc1)NC(=O)OC(C)(C)C)C(C)C
inactive: outcome (HACAT) inactive [at 9.27 µM] | activity change, negative = cytotoxicity (C33A) 9.01% [at 11.6 µM] | activity change, negative = cytotoxicity (CAOV3) -0.568% [at 11.6 µM] | activity change, negative = cytotoxicity (CASKI) 1.08% [at 11.6 µM] | activity change, negative = cytotoxicity (Es-2) 0.55% [at 11.6 µM] | activity change, negative = cytotoxicity (HeLa) 4.24% [at 11.6 µM] | activity change, negative = cytotoxicity (Hek293T) -2.96% [at 11.6 µM] | activity change, negative = cytotoxicity (JEG-3) -2.99% [at 11.6 µM]

CC1(C)CC2C3=CCC4[C@@]5(C)CC[C@H](OC6OCC(O)C(OC7OC(CO)C(O)C(O)C7O)C6O)C(C)(C)C5CC[C@@]4(C)[C@]3(C)C[C@H](O)[C@@]2(CO)[C@H](OC(=O)c2ccccc2)C1 (stereo partly specified)
inactive: outcome (HACAT) inactive [at 9.27 µM] | activity change, negative = cytotoxicity (C33A) -0.821% [at 11.6 µM] | activity change, negative = cytotoxicity (CAOV3) -7.46% [at 11.6 µM] | activity change, negative = cytotoxicity (CASKI) -3.21% [at 11.6 µM] | activity change, negative = cytotoxicity (Es-2) -3.08% [at 11.6 µM] | activity change, negative = cytotoxicity (HeLa) 2.29% [at 11.6 µM] | activity change, negative = cytotoxicity (Hek293T) 17.5% [at 11.6 µM] | activity change, negative = cytotoxicity (JEG-3) 8.97% [at 11.6 µM]

O=C(O)[C@H]1Cc2ccccc2CN1
inactive: outcome (HACAT) inactive [at 4.96 µM] | activity change, negative = cytotoxicity (C33A) -12.5% [at 6.55 µM] | activity change, negative = cytotoxicity (CAOV3) 20.2% [at 6.55 µM] | activity change, negative = cytotoxicity (CASKI) -0.242% [at 6.55 µM] | activity change, negative = cytotoxicity (Es-2) -0.653% [at 6.55 µM] | activity change, negative = cytotoxicity (HeLa) 1.2% [at 6.55 µM] | activity change, negative = cytotoxicity (Hek293T) 13.1% [at 6.55 µM] | activity change, negative = cytotoxicity (JEG-3) 1.96% [at 6.55 µM]

CC(=O)NC(Cc1c[nH]c2ccccc(=O)c12)C(=O)O (stereo unspecified)
inactive: outcome (HACAT) | Potency (C33A) | Potency (CAOV3) | outcome (CASKI) | Potency (Es-2) | Potency (HeLa) | Potency (Hek293T) | Potency (JEG-3)

C=C(CCO)C(=O)OCC1OCC(OC(=O)C(=C)CCO[C@@H]2O[C@H](CO)[C@@H](O)[C@H](O)[C@H]2O)C(O)C1O (stereo partly specified)
inactive: outcome (HACAT) inactive [at 17.4 µM] | Potency (C33A) | Potency (CAOV3) | outcome (CASKI) | Potency (Es-2) | Potency (HeLa) | Potency (Hek293T) | Potency (JEG-3)

COC(=O)C1=CO[C@@H](O[C@@H]2O[C@H](CO)[C@@H](O)[C@H](O)[C@H]2O)[C@H]2[C@@H]1[C@H](O)[C@H](O)[C@]2(C)O
inactive: outcome (HACAT) inactive [at 17.4 µM] | Potency (C33A) | Potency (CAOV3) | outcome (CASKI) | Potency (Es-2) | Potency (HeLa) | Potency (Hek293T) | Potency (JEG-3)

CC(C)CC(c1c(O)c(C=O)c(O)c(C=O)c1O)C1CCC(C)(O)C2CC(C(C)(C)O)CCC12C (stereo unspecified)
inactive: outcome (HACAT) inactive [at 17.4 µM] | Potency (C33A) | Potency (CAOV3) | outcome (CASKI) | Potency (Es-2) | Potency (HeLa) | Potency (Hek293T) | Potency (JEG-3)

COc1cc(C(=O)OC[C@H]2O[C@@H](OC(C)(C)C(=O)O)[C@H](O)[C@@H](O)[C@@H]2O)cc(OC)c1O
inactive: outcome (HACAT) inactive [at 17.4 µM] | Potency (C33A) | Potency (CAOV3) | outcome (CASKI) | Potency (Es-2) | Potency (HeLa) | Potency (Hek293T) | Potency (JEG-3)

Cc1ccc(-c2c(-c3nn(C)c4ncnc(N5CCC(N6CCCCC6)C5)c34)cnn2C)cc1 (stereo unspecified)
inactive: outcome (HACAT) | Potency (C33A) | Potency (CAOV3) | outcome (CASKI) | Potency (Es-2) | Potency (HeLa) | Potency (Hek293T) | Potency (JEG-3)

CCC(C)(C)C1CCc2c(sc(NC(=O)c3ccc(Br)cc3)c2C#N)C1 (stereo unspecified)
inactive: outcome (HACAT) | Potency (C33A) | Potency (CAOV3) | outcome (CASKI) | Potency (Es-2) | Potency (HeLa) | Potency (Hek293T) | Potency (JEG-3)
